Test results reported in PubChem BioAssay AID686978 (National Center for Advancing Translational Sciences (NCATS), 2013).
The campaign covered roughly 420,000 compounds. About 64,000 (15%) were called active. About 27% were inconclusive and are not listed. Calls follow the shape of the dose curve; as a rule, active = well fitted inhibition curve with a large enough effect; inconclusive = small, poorly fitted or top-dose-only effect; inactive = flat fitted curve, though single readings scatter. These entries were drawn from the full list. Where a call stands in place of a potency, no number is given.

Assay: qHTS for Inhibitors of human tyrosyl-DNA phosphodiesterase 1 (TDP1): qHTS in cells in absence of CPT; also: nearly all actives have a fitted effect of over 55% in size
Details: DT40 Tdp1-/- hTDP1 cells, no CPT, ATP luminescence, 48 h; activity change, negative = growth inhibition: at 46.2 µM (top of the series)
In short: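 A cellular qHTS used chicken DT40 cells lacking endogenous Tdp1 but carrying stably transfected human TDP1. Compounds were applied without camptothecin, and cell growth kinetics were judged by ATP-dependent luminescence after ≥48 hr.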
Potency is read from the fitted curve at half-maximal effect.

SMILES	Potency
Cc1c(Cl)cccc1NC(=O)CCS(=O)(=O)c1ccc2c(c1)oc(=O)n2C	inactive
CC(C)NC(=O)N1CCCC2(CCN(C(=O)c3cccn3C)CC2)C1	inactive
Cc1cccc(C(=O)NC(=S)N2CCN(c3ccc([N+](=O)[O-])cc3)CC2)c1	16.4 µM (active)
O=C(Nc1ncccn1)c1cccs1	inactive
Cc1cccc(-n2ccnc2SCC(=O)Nc2cccc3ccccc23)c1C	16.4 µM (active)
COc1ccc(C)cc1NC(=S)N1CCOCC1	inactive
CC12CCC(=O)N1C(C(=O)Nc1ccc(F)c(F)c1F)CS2 (centres undefined)	inactive
CCNC(=O)CN(c1ccc(C)cc1)S(=O)(=O)c1ccc(SC)cc1	inactive
COc1ccc(S(=O)(=O)N2CCOCC2)cc1NC(=O)Cc1coc2cc(C)ccc12	inactive
C=CCn1c(SCC(N)=O)nnc1-c1cc2c(s1)CCC(CC)C2 (centres undefined)	inactive
CCC(C)Sc1nc2c(cnn2-c2ccc(F)cc2)c(=O)[nH]1 (centres undefined)	inactive
CCC(=O)c1ccc(OCC(O)CN2C(=O)NC(C)(C)C2=O)cc1 (centres undefined)	inactive
COc1ccc(NC(=O)C(CC(C)C)NC(=O)C2CCC(C)CC2)cc1 (centres undefined)	inactive
CC(NC(=O)COC(=O)c1cc(=O)[nH]c2ccccc12)c1ccccc1 (centres undefined)	inactive
Cc1nn2c(=O)cc(COC(=O)c3cccc(NC(=O)COc4ccccc4Cl)c3)nc2s1	inactive
O=C(Nc1ccccc1C(=O)N1CCOCC1)c1ccc(Cl)cc1	inactive
NC(=O)C1CC(=O)N(c2ccc(OCC(=O)NCc3ccccc3)cc2)C1 (centres undefined)	inactive
COc1cc(C=NNC(=O)c2cccnc2)ccc1OC(=O)c1ccccc1F	inactive
Cn1nccc1/C=N\NC(=O)c1ccc(Cl)cc1	inactive
O=C(NCc1ccccc1)C1CCCN(c2nc3ccsc3c(=O)s2)C1 (centres undefined)	inactive
CCOC(=O)c1c(NC(=O)CN2C(=O)NC3(CCC(C)CC3)C2=O)sc(C)c1CC (centres undefined)	inactive
C/C(=N/NC(=O)C1COc2ccccc2O1)c1ccco1 (centres undefined)	inactive
O=C(NNC(=S)Nc1ccc(F)cc1)[C@H]1C[C@@H]1c1ccccc1	inactive

SMILES	Potency
O=[N+]([O-])c1ccccc1OCCCCN1CCCCC1	inactive
COCCCNC(=O)CN1CCN(Cc2ccccc2Cl)C1=O	inactive
COc1ccc(S(=O)(=O)N(CC(=O)NCc2ccco2)c2ccc(F)cc2)cc1	inactive
COc1ccc(CN2CC[C@H]3C=CC[C@@H](C(=O)N4CCOCC4)[C@H]3C2=O)cc1OC	inactive
CC(C)n1c(=S)[nH]c2cc(C(F)(F)F)ccc21	16.4 µM (active)
CCN(CC(=O)Nc1c(F)cccc1F)C(=O)c1ccc(Sc2nncn2C)c([N+](=O)[O-])c1	inactive
O=C(OCCN1C(=O)c2ccccc2C1=O)[C@@H]1CC(O)CN1S(=O)(=O)c1ccccc1[N+](=O)[O-] (some centres undefined)	inactive
CC(C)c1c(C(=O)N/N=C/c2ccccc2C(=O)O)nnn1-c1nonc1N	inactive
Cc1ccc(C)c(N2CCN(CCCNC(=O)Nc3ccc(Cl)cc3)CC2)c1	6.51 µM (active)
CS(=O)(=O)c1ccc(-c2nnc(NC(=O)c3ccc4c(c3)OCCO4)o2)cc1	inactive
C=CCC1(C#N)C(=S)NC(C)=C(C(=O)OCC)C1c1ccccc1 (centres undefined)	29.1 µM (active)
Cc1cc(C)cc(NC(=O)NCc2ccccn2)c1	inactive
O=C(NC1CCN(Cc2ccccc2)CC1)c1ccc(Oc2cc(Cl)cc(Cl)c2)o1	18.4 µM (active)
CCOC(=O)c1c(C)oc2ccc(N(C(=O)c3ccncc3)S(=O)(=O)c3ccc(CC)cc3)cc12	2.91 µM (active)
COc1ccc(-c2cc(C(=O)N(C)Cc3ccccc3)c3ccccc3n2)cc1	14.6 µM (active)
CCOc1ccc(CCNC(=O)c2csc3c2CCCCC3)cc1	inactive
Cc1ccc(S(=O)(=O)NCCCn2ccnc2)cc1C(=O)NC(C)C	inactive
Cc1ccc2cccc(NC(=O)c3ccc(OC(C)C)cc3)c2n1	29.1 µM (active)
Cc1cc([N+](=O)[O-])c(NC2CCCCC2)c([N+](=O)[O-])c1	inactive
COc1ccccc1CNC(=O)C1Cc2ccccc2C(=O)O1 (centres undefined)	inactive
CC1CCN(C(=O)C2CCN(S(=O)(=O)N3CCC4(CC3)OCCO4)CC2)CC1	inactive
CCOC(=O)c1nc(N)sc1C(=O)OCC	inactive
O=C(NCCOc1ccccc1)c1ccccc1	inactive

SMILES	Potency
Cc1c(Br)c([N+](=O)[O-])nn1C(C)C(=O)Nc1nccs1 (centres undefined)	inactive
CC1=CC(C)(C)NC(=S)N1NC(=O)c1ccccc1Cl	inactive
OC(COc1ccc2ccccc2c1)CN1CCOCC1 (centres undefined)	inactive
Cc1cccc(/C(N)=N/OC(=O)c2ccccc2Cl)c1	inactive
Cc1ccc(S(=O)(=O)N(CC(=O)NCc2ccco2)c2ccccc2C)cc1	inactive
COc1ccc(C(=O)NC2CCN(C(=S)Nc3ccccc3)CC2)cc1	inactive
Cn1c(=O)[nH]c2c(c(C(=O)O)nn2C)c1=O	inactive
COCCNC(=O)c1ccccc1-c1nc(-c2ccccc2Cl)no1	inactive
Cc1cc(=O)oc(C)c1C(=O)NCCN(C)Cc1ccccc1	inactive
CC1CC(C)CN(CCC(=O)Nc2ccc3c(c2)CCC3)C1 (centres undefined)	inactive
CN(C)c1ccc(/C=C/c2sc3ccccc3[n+]2C)cc1	0.141 µM (active)
COc1ccc(N2CCN(c3nc(-c4ccccc4F)nc4ccccc34)CC2)cc1	16.4 µM (active)
CC1CCCCN1CCCNC(=O)Cn1ncc2c([nH]c3ccccc32)c1=O (centres undefined)	inactive
COc1ccc(-c2nc3n(c(=O)c2C#N)CCS3)c(OC)c1	inactive
Cc1ccc(OCC(=O)Nc2nnc(-c3ccco3)s2)cc1	inactive
COc1cccc(C(=O)Nc2ccc(N3CCCC3)cc2)c1	8.2 µM (active)
CCS(=O)(=O)c1ccc(C(=O)NC)c(Cl)c1Cl	inactive
COc1ccc(S(=O)(=O)NCCSc2nnnn2-c2ccccc2)cc1	inactive
COc1ccc(C2CC(c3cccc(OC)c3)=NN2c2ccc(S(N)(=O)=O)cc2)cc1 (centres undefined)	inactive
CN(C(=O)c1ccc2c(c1)N(Cc1cccc(Cl)c1)C(=O)c1ccccc1S2=O)C1CCCCC1 (centres undefined)	23.1 µM (active)
COc1ccc(CN2CCNC(=O)C2CC(=O)N(C)Cc2ccccn2)cc1OC (centres undefined)	inactive
Cn1c(Cc2cccc3ccccc23)nnc1SCC(=O)N1CCN(c2cccc(Cl)c2)CC1	23.1 µM (active)
CSc1ccc(CCNC(=O)C2CCN(c3nnc(-n4cccc4)s3)CC2)cc1	inactive
